M1 PAM parental = nonselective calcium activators in parental CHO-K1 cells, primary screen, counter-screen for M1 PAM project, cell-based, Fluo-8 calcium fluorescence, full deck, 1536-well; ATP EC20; 0% at ATP EC20, 100% at ATP max; activation, % at 3 µM; actives 0.02% (n = 360,000); AID 602247, 2012;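 active means activation above the run cutoff, the mean activation of all test compounds plus 3 SD, cut at about 40% in these data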;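 further: peak over basal fluorescence ratio in a 140 s read after ATP addition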
M1 ag = human M1 muscarinic receptor agonists, primary screen, Fluo-8 calcium fluorescence, CHO-K1 cells, HTS | activation, % at 3 µM | Muscarinic acetylcholine receptor M1 (Homo sapiens), P11229 | CHO-K1 hM1, agonist mode; 0% DMSO, 100% acetylcholine EC100 | AID 588814, 2011 | actives 0.33% (n = 360,000);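 active means activation above the run's mean compound activation plus 3 SD, cut at about 16% in these data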;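 further: peak over basal fluorescence ratio within a 140 s kinetic read after compound addition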
Target sequence (P11229 whole entry, looked up): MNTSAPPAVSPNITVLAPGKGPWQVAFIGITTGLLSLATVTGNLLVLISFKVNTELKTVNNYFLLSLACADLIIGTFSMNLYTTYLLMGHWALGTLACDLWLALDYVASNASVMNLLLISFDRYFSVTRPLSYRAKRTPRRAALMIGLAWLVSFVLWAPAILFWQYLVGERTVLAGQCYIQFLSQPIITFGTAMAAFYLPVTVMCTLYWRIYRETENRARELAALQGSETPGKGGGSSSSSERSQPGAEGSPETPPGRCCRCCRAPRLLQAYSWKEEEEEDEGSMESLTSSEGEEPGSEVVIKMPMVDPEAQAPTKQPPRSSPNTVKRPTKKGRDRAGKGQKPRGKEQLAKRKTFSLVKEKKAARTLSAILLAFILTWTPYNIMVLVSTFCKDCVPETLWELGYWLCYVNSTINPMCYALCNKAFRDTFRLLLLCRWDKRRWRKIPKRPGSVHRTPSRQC
CHRM1 PAM = human M1 muscarinic receptor positive allosteric modulators, primary screen, CHO-K1 cells, Fluo-8 calcium fluorescence, 1536-well; Muscarinic acetylcholine receptor M1 (Homo sapiens), P11229; CHO-K1 hM1, ACh EC20; 0% = ACh EC20, 100% = maximal ACh; activation, % at 3 µM; actives 0.088% (n = 360,000); AID 588819, 2011; in the data active means activation above about 19%, passing the limit was not always enough
CHO-K1 Ca antag = nonselective inhibitor or artifact in parental CHO-K1 cells; ATP-induced calcium, Fluo-8 fluorescence; inhibition, % at 3 µM; actives 0.6% (n = 360,000);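 active means inhibition above a per-plate cutoff, the plate's mean sample inhibition plus 3 SD, cut at about 24% in these data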;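 further: 0% = DMSO plus EC80 ATP and 100% = DMSO alone without ATP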
M1 antag = human M1 muscarinic receptor antagonists, primary screen, CHO-K1 cells, Fluo-8 calcium fluorescence, 1536-well; Muscarinic acetylcholine receptor M1 (Homo sapiens), P11229; CHO-K1 hM1, ACh EC80 antagonist; inhibition, % at 3 µM; actives 1.3% (n = 360,000); AID 588852, 2011;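 active means percent inhibition above its own plate's cutoff, namely the mean of that plate's compound wells plus 3 SD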;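 further: peak over basal fluorescence ratio during 140 s after agonist addition; 0% = ACh EC80 plus DMSO and 100% = DMSO alone without agonist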
M1 ag parental = counter-screen for M1 agonists: effect in parental CHO-K1 cells. Fluo-8 calcium fluorescence; scaled to maximal ATP response, vehicle zero. activation, % at 3 µM. actives 0.48% (n = 360,000). AID 602248, 2012; in the data active means activation above about 15%;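 further: untransfected CHO-K1 host cells lacking M1 receptor as counterscreen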
* hit, by the source's call. Shown are actives, neighbours in structure and some others; about 2.3% of the full set was active somewhere.

What do the screens show for `O=C1NC[C@H](CCCCN2C[C@H](Cc3ccc(O)cc3)N(CCc3ccc(O)cc3)C(=O)C2=O)N(Cc2ccccc2)C1=O`?
M1 PAM parental: -11.1; CHO-K1 Ca antag: -1.0; M1 ag parental: 0.8

What do the screens show for `CCCN1C2CCCC1CC(NC(=O)c1ccccc1OCC)C2` (stereo not drawn)?
M1 PAM parental: 17.7; M1 ag: -4.8; CHRM1 PAM: -9.1; CHO-K1 Ca antag: -6.8; M1 antag: 20.4; M1 ag parental: -0.1

What do the screens show for `Clc1cccc(OCCN2CCCC2)c1`?
M1 PAM parental: -16.6; M1 ag: -9.2; CHRM1 PAM: 0.2; CHO-K1 Ca antag: 12.5; M1 antag: -8.7; M1 ag parental: 0.6

How did CN1CCN(c2ccc(-c3ccnn3C(=O)Nc3cccc(C(F)(F)F)c3)cc2)CC1 do in these assays?
M1 PAM parental: -10.3; M1 ag: -2.7; CHRM1 PAM: -5.1; CHO-K1 Ca antag: 21.9; M1 antag: 6.4; M1 ag parental: 2.5

How did c1ccc(Nc2cccc3ccccc23)cc1 do in these assays?
M1 PAM parental: 24.7; M1 ag: -4.3; CHRM1 PAM: -0.8; CHO-K1 Ca antag: -8.6; M1 antag: 0.1; M1 ag parental: -0.2

Results for O=C(CCN1CCOCC1)N1c2ccccc2Sc2ccc(Cl)cc21 ?
M1 PAM parental: 9.9; M1 ag: -8.4; CHRM1 PAM: -28.7; CHO-K1 Ca antag: -9.7; M1 antag: 99.5*; M1 ag parental: 1.8

Results for COc1ccccc1CN1CCC(CNS(=O)(=O)c2cc(-c3cc(C)no3)ccc2OC)CC1 ?
M1 PAM parental: 1.3; M1 ag: -5.7; CHRM1 PAM: -24.2; CHO-K1 Ca antag: -18.5; M1 antag: 93.4*; M1 ag parental: 0.5

Results for O=[N+]([O-])c1ccc2c(c1)C(N1CCN(CCO)CC1)Cc1ccc(F)cc1S2 (stereo not drawn) ?
M1 PAM parental: -0.6; M1 ag: -10.5; CHRM1 PAM: -3.8; CHO-K1 Ca antag: 2.8; M1 antag: 4.9; M1 ag parental: 1.7

Results for N#CC1=C(N)SC(N)=C(C#N)C1CCc1ccccc1 ?
M1 PAM parental: -9.1; M1 ag: 12.1; CHRM1 PAM: 3.7; CHO-K1 Ca antag: 28.5*; M1 antag: 9.4; M1 ag parental: 6.7

Results for COc1cccc(-c2oc3c(c2C#CCCO)C(O)CCC3)c1 (stereo not drawn) ?
M1 PAM parental: -6.8; CHO-K1 Ca antag: -5.8; M1 ag parental: 0.3

What do the screens show for `O=C(COc1ccc2ccccc2c1)Nc1ccc(Cc2ccncc2)cc1`?
M1 PAM parental: -3.2; M1 ag: 0.4; CHRM1 PAM: -19.9; CHO-K1 Ca antag: 24.8*; M1 antag: 43.2*; M1 ag parental: 11.3

What do the screens show for `CCOC(=O)c1sc(=S)n(-c2ccccc2)c1C`?
M1 PAM parental: 1.2; M1 ag: -7.3; CHRM1 PAM: -11.0; CHO-K1 Ca antag: 1.1; M1 antag: 8.1; M1 ag parental: 2.3

What do the screens show for `COc1ccc(S(=O)(=O)Nc2ccc(N3CCOCC3)cc2)cc1`?
M1 PAM parental: -12.4; M1 ag: 1.2; CHRM1 PAM: 11.3; CHO-K1 Ca antag: 10.5; M1 antag: -5.3; M1 ag parental: 0.7

Results for COc1cc(/C=C(\C#N)c2nc3ccc(C)cc3[nH]2)c([N+](=O)[O-])cc1OC ?
M1 PAM parental: 18.7; M1 ag: 12.8; CHRM1 PAM: 3.9; CHO-K1 Ca antag: -8.6; M1 antag: -29.3; M1 ag parental: 0.0

How did C#CCN1C(=O)S/C(=C/C=C/c2ccc(N(C)C)cc2)C1=O do in these assays?
M1 PAM parental: 2.7; M1 ag: 35.8*; CHRM1 PAM: -18.0; CHO-K1 Ca antag: 13.1; M1 antag: 46.6*; M1 ag parental: 9.2

How did CCOC(=O)c1cc2n(n1)C(C(F)(F)C(F)(F)F)CC(C)N2 (stereo not drawn) do in these assays?
M1 PAM parental: 12.1; M1 ag: 17.5*; CHRM1 PAM: 19.4; CHO-K1 Ca antag: -2.1; M1 antag: -33.0; M1 ag parental: -0.4

Results for COc1cc2ccccc2cc1C(=O)Nc1ccc(Cc2ccncc2)cc1 ?
M1 PAM parental: 7.4; M1 ag: -0.6; CHRM1 PAM: -15.5; CHO-K1 Ca antag: 10.3; M1 antag: 29.9*; M1 ag parental: 5.9

What do the screens show for `COc1ccc(NC(=O)CN(C)C(=O)c2cccc(S(=O)(=O)N3CCN(Cc4ccccc4)CC3)c2)cc1`?
M1 PAM parental: 9.5; M1 ag: -1.2; CHRM1 PAM: 6.7; CHO-K1 Ca antag: -3.6; M1 antag: -7.2; M1 ag parental: 3.8

Results for CCCCN(C)c1c(C)nc2ccc(C(=O)NCCOc3ccc(OC)cc3)cn12 ?
M1 PAM parental: -13.5; M1 ag: -0.7; CHRM1 PAM: -20.0; CHO-K1 Ca antag: 29.6*; M1 antag: 38.7*; M1 ag parental: 13.9

How did OCc1ccccc1OCCCN1CCC(Cc2ccccc2)CC1 do in these assays?
M1 PAM parental: -16.3; M1 ag: -8.6; CHRM1 PAM: -20.2; CHO-K1 Ca antag: 3.8; M1 antag: 33.2*; M1 ag parental: 0.3

Results for Cc1cc(Cl)ccc1NC(=S)N1CCN(Cc2ccccc2)CC1 ?
M1 PAM parental: 6.6; M1 ag: 2.7; CHRM1 PAM: 1.9; CHO-K1 Ca antag: 2.2; M1 antag: 2.3; M1 ag parental: 0.6

How did CCOC(=O)c1sc(=S)n(-c2ccccc2Cl)c1SC do in these assays?
M1 PAM parental: 4.2; M1 ag: -11.5; CHRM1 PAM: -32.3; CHO-K1 Ca antag: -3.3; M1 antag: 100.4*; M1 ag parental: 0.2

Results for C(C#CCCCCCCCCC[n+]1ccccc1)#CCCCCCCCCC[n+]1ccccc1 ?
M1 PAM parental: 14.8; M1 ag: -4.7; CHRM1 PAM: -27.0; CHO-K1 Ca antag: -6.1; M1 antag: 98.4*; M1 ag parental: 0.7

Results for O=C(CCCOC(=O)c1cccnc1Cl)c1ccc(Br)cc1 ?
M1 PAM parental: 21.7; M1 ag: -4.4; CHRM1 PAM: 4.1; CHO-K1 Ca antag: -22.3; M1 antag: 3.3; M1 ag parental: 5.3

What do the screens show for `OC(C#CCN1CCCC1)c1ccccc1` (stereo not drawn)?
M1 PAM parental: 1.1; M1 ag: -12.1; CHRM1 PAM: -19.6; CHO-K1 Ca antag: 1.5; M1 antag: 17.3; M1 ag parental: -0.1

High-throughput results as filed in PubChem.
